The values that follow come from PubChem BioAssay AID1159554 (Broad Institute, 2015).

The campaign covered roughly 94,000 compounds. About 2,100 (2.2%) were called active. For the sample, actives were picked, then their nearest neighbours and some compounds at random. Values without a mark were called inactive. Cut-off read from the data, not from the text of the source: active = activity change below about -80%; inconclusive = no clear call, values can overlap the other calls; inactive = above that.

This test is described as follows: Dd2 malaria parasite growth inhibition – SYBR Green fluorescence, single dose replicates, primary screen (AID 1159554). To be noted: P. falciparum Dd2 growth, 72 h, at 10 µM, stronger effect = lower value.
Regarding `Cc1ccccc1S(=O)(=O)N1[C@@H](C#N)[C@H](c2ccccc2)[C@@H]1CO`, the activity change was 20.4%.
Under `C[C@@H]1CN([C@@H](C)CO)C(=O)c2c(c3ccccc3n2C)-c2ccccc2CO[C@H]1CN(C)S(=O)(=O)c1cccs1` stands -56.5%; under `O=C([C@@H]1[C@@H](CO)[C@@H]2Cn3c(ccc(-c4cncnc4)c3=O)[C@@H]2N1C(=O)C1CCC1)N1CCCCC1`, 34%.
With `CCC(=O)N1CC2(CN(Cc3cccnc3)C2)c2c(n(C)c3cc(OC)ccc23)[C@@H]1CO`, the activity change is -20.9%.
Consider `CO[C@H]1CN(C)C(=O)c2ccc(NC(=O)C3CC3)cc2OC[C@H](C)N(Cc2ccncc2)C[C@@H]1C`, for which the activity change was -31.5%.
With `C[C@H](CO)N1C[C@H](C)[C@@H](CN(C)Cc2ccc(C(F)(F)F)cc2)OCc2ccccc2-c2c(n(C)c3ccccc23)C1=O`, the activity change is -13.7%.
The value for `CCS(=O)(=O)N1[C@H](CO)[C@@H](c2ccccc2)C12CN(C(=O)C1CCC1)C2` was 35.7%.
As for `COc1cccc(-c2cn(CC[C@@H]3CC[C@@H](NC(C)=O)[C@@H](CO)O3)nn2)c1`, the activity change is -3.98%.
Turning to `Cc1ccc(S(=O)(=O)Nc2ccc3c(c2)C(=O)N([C@H](C)CO)C[C@@H](C)[C@H](CN(C)Cc2ccccc2)OCCCC[C@H](C)O3)cc1`, the activity change was -43.7%.
For `COc1ccc2c3c([nH]c2c1)[C@H](CO)N(C(=O)Nc1ccc(F)cc1)CC31CCN(CC2CCOCC2)CC1`, the activity change was -81.3% (active).
The value for `C[C@H]1CCCCO[C@H](CN(C)S(=O)(=O)c2ccc(F)cc2)[C@@H](C)CN([C@@H](C)CO)C(=O)c2cc(NS(=O)(=O)c3cn(C)cn3)ccc2O1` was 9.89%; that for `CCC(=O)N1C[C@H]2[C@@H](c3ccccc31)[C@H](CO)N2Cc1ccccc1F` was 0.398%.
Consider `O=C1CN(S(=O)(=O)Cc2ccccc2)C[C@@H]2[C@@H](c3ccc(C#Cc4ccccc4)cc3)[C@@H](CO)N12`, for which the activity change was -68.4%.
The value for `C[C@@H]1CN([C@H](C)CO)S(=O)(=O)c2ccc(-c3ccccc3)cc2O[C@@H]1CN(C)CC1CC1` was -40.4%.
`N#C[C@@H]1[C@H](c2ccccc2-c2ccccc2)[C@H](CO)N1c1ncc(-c2ccccc2)s1`: the activity change was -4.56%.
`CCC(=O)N(C)C[C@H]1Oc2cc(/C=C/c3ccccc3)ccc2S(=O)(=O)N([C@H](C)CO)C[C@H]1C`: the activity change is -20.8%.
Turning to `CCCN(C)C[C@H]1Oc2cc(C#CCC(C)C)ccc2S(=O)(=O)N([C@H](C)CO)C[C@H]1C`, the activity change was -26.1%.
As for `C[C@@H]1CN([C@@H](C)CO)C(=O)c2c(c3ccccc3n2C)-c2ccccc2CO[C@@H]1CN(C)S(=O)(=O)c1cccs1`, the activity change is -57.7%.
Consider `CO[C@H]1CN(C)C(=O)c2cc(NC(=O)Nc3cccc(F)c3)ccc2OC[C@H](C)N(C(C)=O)C[C@H]1C`, for which the activity change was -27.3%.
In the case of `COc1ccc(-c2cnc3c(c2)C(=O)N([C@H](C)CO)C[C@@H](C)[C@H](CN(C)C(=O)Cc2ccncc2)O3)cc1`, the activity change was -84.6% (active).
Turning to `CCCN(C)C[C@@H]1OCCCC[C@H](C)Oc2ccc(NS(=O)(=O)c3ccc(C)cc3)cc2C(=O)N([C@H](C)CO)C[C@@H]1C`, the activity change is -87.8% (active).
For the compound `Cc1cc(C(=O)Nc2cccc3c2O[C@@H](CN(C)Cc2ccc(C(=O)O)cc2)[C@H](C)CN([C@@H](C)CO)C3=O)n(C)n1`, the activity change is 6.12%.
Regarding `CNC[C@H]1OCCCC[C@@H](C)Oc2ccc(NC(=O)Nc3ccc(C(F)(F)F)cc3)cc2C(=O)N([C@H](C)CO)C[C@H]1C`, the activity change was -82.5% (active).
Regarding `COc1ccccc1S(=O)(=O)N[C@@H]1CC[C@@H](CCNC(=O)C2CCCCC2)O[C@@H]1CO`, the activity change was -1.07%.
Regarding `CC(C)CC#Cc1ccc2c(c1)O[C@H](CN(C)Cc1ccccc1F)[C@@H](C)CN([C@@H](C)CO)S2(=O)=O`, the activity change is -84.7% (active).
Regarding `O=C(NCCN1CCCCC1)[C@@H]1N[C@@H]2c3ccc(-c4ccccc4)c(=O)n3C[C@@H]2[C@H]1CO`, the activity change is 50.6%.
With `COc1ccc2c3c([nH]c2c1)[C@H](CO)N(Cc1cccc(F)c1)CC31CCN(CC2CC2)CC1`, the activity change is -83.2% (active).
On to `O=C(Nc1ccc(F)cc1)N1CCCCN2[C@H](CO)[C@H](c3ccc(C#Cc4ccccc4)cc3)[C@H]2C1`, for which the activity change was -83.4% (active).
Consider `CO[C@H]1CN(C)C(=O)c2cc(NC(=O)c3cnccn3)ccc2OC[C@H](C)N(C(=O)C2CC2)C[C@H]1C`, for which the activity change was -22.3%.
Under `CC(=O)N1[C@H](CN(C)S(=O)(=O)c2ccccc2)[C@H](c2ccccc2)[C@@H]1CO` stands 4.68%; under `COc1ccc2c3c([nH]c2c1)[C@@H](CO)N(C(=O)C1CC1)CC31CCN(Cc2nccs2)CC1`, -26.9%.
Regarding `O=C(C[C@H]1CC[C@@H](NC(=O)CC2CC2)[C@@H](CO)O1)NCc1ccccc1`, the activity change was 10.8%.
As for `C[C@H](CO)N1C[C@H](C)[C@@H](CN(C)C(=O)Cc2cccnc2)Oc2ncc(-c3ccncc3)cc2C1=O`, the activity change was 14.1%.
`COc1ccc(NC(=O)Nc2ccc3c(c2)C(=O)N([C@@H](C)CO)C[C@H](C)[C@@H](CN(C)C(=O)Nc2cccc4ccccc24)OCCCC[C@@H](C)O3)cc1`: the activity change was -66%.
For the compound `CO[C@H]1CN(C)C(=O)c2ccc(NC(=O)C3CC3)cc2OC[C@@H](C)N(C)C[C@H]1C`, the activity change was 24.8%.
Turning to `CC(C)NC(=O)Nc1ccc2c(c1)C(=O)N([C@@H](C)CO)C[C@H](C)[C@H](CN(C)S(=O)(=O)c1ccc(Cl)cc1)OCCCC[C@H](C)O2`, the activity change was -79.5%.
As to `COc1ccc2c3c(n(C)c2c1)[C@@H](CO)N(C(=O)NC1CCCC1)CC31CCN(C(C)=O)CC1`, the activity change was -2.48%.
`C[C@@H]1CN([C@@H](C)CO)C(=O)c2cccc(NC(=O)Nc3ccccc3)c2O[C@H]1CN(C)Cc1ccccc1`: the activity change is -14.5%.
Turning to `COc1ccc2c3c([nH]c2c1)[C@@H](CO)N(Cc1ccccc1)CC31CCN(Cc2cncnc2)CC1`, the activity change is -91.1% (active).
Under `C[C@@H]1CN([C@H](C)CO)C(=O)c2c(c3ccccc3n2C)-c2ccccc2CO[C@H]1CN(C)Cc1ccc(F)cc1` stands -83.8% (active).
As for `COCC(=O)N1C[C@@H](C)[C@H](OC)CN(C)C(=O)c2ccc(NC(=O)c3ccc(F)cc3)cc2OC[C@H]1C`, the activity change was 12.6%.
Consider `O=S(=O)(NC[C@H]1[C@@H](c2ccccc2)[C@@H](CO)N1CC1CC1)c1ccccc1`, for which the activity change was 10.7%.
Under `COc1ccc2c3c([nH]c2c1)[C@H](CO)N(CC1CC1)CC31CN(C(=O)Nc2cccc(F)c2)C1` stands -49.9%; under `CCC(=O)N1CCC2(CC1)CN(Cc1ccc(Cl)cc1)[C@@H](CO)c1[nH]c3cc(OC)ccc3c12`, -90.6% (active).
Under `CN1c2ccc(Br)cc2[C@@H]2[C@@H](CCN2C(=O)C2CCCCC2)[C@H]1CO` stands 11.1%.
For the compound `C[C@@H]1CCCCO[C@@H](CN(C)S(C)(=O)=O)[C@H](C)CN([C@@H](C)CO)C(=O)c2cc(NC(=O)Nc3ccc4c(c3)OCO4)ccc2O1`, the activity change was 33.8%.
On to `CN1c2ccc(C#Cc3ccccc3F)cc2[C@@H]2[C@@H](CCN2C(=O)Cc2cccnc2)[C@H]1CO`, for which the activity change was -26.2%.
